# What was measured:
# Assay in all cases: DAPPL (digital affinity profiling via proximity ligation, sequencing); 10 mM Tris-HCl pH 7.5, 50 mM NaCl, 1 mM DTT, 4% glycerol, room temperature, 30 min; GST-TFs on glutathione beads, 16-mer random dsDNA library, 0.1% formaldehyde crosslink after washing; high values mean tight binding
# FLI1 = target: T1, FLI1 (Homo sapiens, UniProt Q01543 1-452); settings: protein: recombinant; tags: N-terminal GST; dsDNA, one strand shown
# T1 sequence: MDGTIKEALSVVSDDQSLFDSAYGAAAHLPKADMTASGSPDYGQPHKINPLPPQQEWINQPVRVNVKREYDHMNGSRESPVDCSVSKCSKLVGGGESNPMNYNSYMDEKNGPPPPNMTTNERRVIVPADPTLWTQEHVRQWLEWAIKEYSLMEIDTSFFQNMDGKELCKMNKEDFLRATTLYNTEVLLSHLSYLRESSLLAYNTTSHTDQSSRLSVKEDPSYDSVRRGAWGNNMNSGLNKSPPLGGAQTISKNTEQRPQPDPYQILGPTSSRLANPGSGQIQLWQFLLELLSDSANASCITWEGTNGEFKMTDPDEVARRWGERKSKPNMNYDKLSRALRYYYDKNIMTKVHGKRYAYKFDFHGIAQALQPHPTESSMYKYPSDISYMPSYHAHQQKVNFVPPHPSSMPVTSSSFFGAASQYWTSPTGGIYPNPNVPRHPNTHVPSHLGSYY
# How it was run: (§1)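 A tag-only sample was pooled with DNA-barcoded human transcription factors that had been expressed in yeast as GST fusions and captured on glutathione beads. The pools were incubated for 30 min at room temperature with 200 nmole of a random double-stranded 16-mer DNA library in Tris/NaCl/DTT/glycerol buffer, then washed, crosslinked with 0.1% formaldehyde, proximity-ligated (BsaI/T4 ligase, 1 h, 37 °C), PCR-amplified and sequenced on an Illumina NextSeq500. Binding signal is each hexamer's read frequency for a factor divided by its frequency for the tag-only sample.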
# ELK1 = target: T2, ELK1 (Homo sapiens, UniProt P19419 1-428); settings: protein: recombinant; tags: N-terminal GST; dsDNA, one strand shown
# T2 sequence: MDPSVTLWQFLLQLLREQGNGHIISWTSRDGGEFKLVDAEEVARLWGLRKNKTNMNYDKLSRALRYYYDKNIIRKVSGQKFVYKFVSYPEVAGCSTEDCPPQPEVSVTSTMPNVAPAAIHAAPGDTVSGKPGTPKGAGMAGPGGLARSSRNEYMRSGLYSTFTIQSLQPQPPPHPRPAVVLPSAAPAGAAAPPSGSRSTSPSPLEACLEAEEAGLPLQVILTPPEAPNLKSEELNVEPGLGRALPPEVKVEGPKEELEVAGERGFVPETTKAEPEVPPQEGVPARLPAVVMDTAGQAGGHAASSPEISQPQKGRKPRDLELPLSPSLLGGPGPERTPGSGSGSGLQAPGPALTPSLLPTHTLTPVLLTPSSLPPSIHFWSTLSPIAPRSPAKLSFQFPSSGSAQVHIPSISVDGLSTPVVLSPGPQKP
# How it was run: as §1
# GABPA = target: T3, GABPA (Homo sapiens, UniProt Q06546 1-454); settings: protein: recombinant; tags: N-terminal GST; dsDNA, one strand shown
# T3 sequence: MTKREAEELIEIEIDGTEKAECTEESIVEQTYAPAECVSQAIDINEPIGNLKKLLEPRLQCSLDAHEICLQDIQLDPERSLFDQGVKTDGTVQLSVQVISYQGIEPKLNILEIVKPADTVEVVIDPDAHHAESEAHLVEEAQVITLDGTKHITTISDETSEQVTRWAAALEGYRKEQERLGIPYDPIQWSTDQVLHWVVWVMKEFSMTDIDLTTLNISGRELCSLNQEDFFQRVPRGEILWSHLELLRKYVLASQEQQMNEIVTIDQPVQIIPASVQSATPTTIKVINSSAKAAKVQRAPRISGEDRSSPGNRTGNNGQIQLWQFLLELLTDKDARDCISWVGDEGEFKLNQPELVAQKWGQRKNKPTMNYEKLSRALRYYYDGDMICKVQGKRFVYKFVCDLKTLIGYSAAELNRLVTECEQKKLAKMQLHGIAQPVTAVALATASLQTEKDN
# How it was run: as §1
# ERG = target: T4, ERG (Homo sapiens, UniProt P11308 1-479); settings: protein: recombinant; tags: N-terminal GST; dsDNA, one strand shown
# T4 sequence: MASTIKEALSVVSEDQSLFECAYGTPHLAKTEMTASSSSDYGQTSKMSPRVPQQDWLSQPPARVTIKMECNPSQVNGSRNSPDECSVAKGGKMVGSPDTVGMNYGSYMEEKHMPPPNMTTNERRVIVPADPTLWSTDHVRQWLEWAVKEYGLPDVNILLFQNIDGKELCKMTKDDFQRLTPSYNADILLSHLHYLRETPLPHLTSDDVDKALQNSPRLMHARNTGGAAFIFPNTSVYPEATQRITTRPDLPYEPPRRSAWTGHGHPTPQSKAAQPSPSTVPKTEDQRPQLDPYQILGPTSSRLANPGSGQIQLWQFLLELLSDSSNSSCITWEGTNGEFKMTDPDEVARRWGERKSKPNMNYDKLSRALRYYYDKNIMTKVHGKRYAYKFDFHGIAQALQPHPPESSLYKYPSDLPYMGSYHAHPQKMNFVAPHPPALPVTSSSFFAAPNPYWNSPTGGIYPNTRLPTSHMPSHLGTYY
# How it was run: as §1
# ELF1 = ELF1 (Homo sapiens, UniProt P32519 1-619); settings: protein: recombinant; tags: N-terminal GST; dsDNA, one strand shown
# Sequence of ELF1 (P32519 whole entry): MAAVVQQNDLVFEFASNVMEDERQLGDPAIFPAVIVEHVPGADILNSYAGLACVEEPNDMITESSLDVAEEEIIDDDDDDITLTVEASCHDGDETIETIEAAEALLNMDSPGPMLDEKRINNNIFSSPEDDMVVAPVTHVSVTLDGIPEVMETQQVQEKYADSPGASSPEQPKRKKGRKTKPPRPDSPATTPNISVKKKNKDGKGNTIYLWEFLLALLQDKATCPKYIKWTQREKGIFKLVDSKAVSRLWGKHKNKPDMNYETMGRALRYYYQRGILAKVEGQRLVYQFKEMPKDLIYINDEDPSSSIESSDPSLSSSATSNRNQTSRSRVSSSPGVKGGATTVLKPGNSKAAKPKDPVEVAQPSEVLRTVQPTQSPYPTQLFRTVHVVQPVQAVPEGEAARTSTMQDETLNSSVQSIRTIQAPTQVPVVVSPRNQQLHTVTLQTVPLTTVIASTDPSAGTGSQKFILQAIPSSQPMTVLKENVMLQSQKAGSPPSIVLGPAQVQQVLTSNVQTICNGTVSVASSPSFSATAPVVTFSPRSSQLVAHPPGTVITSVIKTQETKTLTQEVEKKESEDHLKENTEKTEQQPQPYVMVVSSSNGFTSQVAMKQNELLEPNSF
# How it was run: as §1
# EHF = target: T5, EHF (Homo sapiens, UniProt Q9NZC4 1-300); settings: protein: recombinant; tags: N-terminal GST; dsDNA, one strand shown
# T5 sequence: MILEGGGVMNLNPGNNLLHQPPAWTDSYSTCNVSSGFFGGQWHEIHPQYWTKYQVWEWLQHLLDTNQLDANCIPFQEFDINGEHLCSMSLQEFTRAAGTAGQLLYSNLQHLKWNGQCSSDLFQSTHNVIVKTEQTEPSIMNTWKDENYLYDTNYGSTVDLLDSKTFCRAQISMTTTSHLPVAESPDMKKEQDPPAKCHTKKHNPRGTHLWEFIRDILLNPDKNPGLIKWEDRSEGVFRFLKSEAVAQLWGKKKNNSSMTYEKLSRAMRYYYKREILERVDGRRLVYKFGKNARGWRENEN
# How it was run: as §1
# SPI1 = SPI1 (Homo sapiens, UniProt P17947 1-270); settings: protein: recombinant; tags: N-terminal GST; dsDNA, one strand shown
# How it was run: as §1
# SPIB = SPIB (Homo sapiens, UniProt Q01892 1-262); settings: protein: recombinant; tags: N-terminal GST; dsDNA, one strand shown
# Sequence of SPIB (Q01892 whole entry): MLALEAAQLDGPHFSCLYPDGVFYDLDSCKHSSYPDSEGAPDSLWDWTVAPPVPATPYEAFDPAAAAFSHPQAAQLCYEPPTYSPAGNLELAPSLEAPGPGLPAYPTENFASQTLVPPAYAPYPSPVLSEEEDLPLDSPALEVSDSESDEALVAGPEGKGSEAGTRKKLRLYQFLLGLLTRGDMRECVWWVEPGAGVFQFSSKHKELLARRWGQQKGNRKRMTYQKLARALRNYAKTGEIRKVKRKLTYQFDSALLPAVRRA
# How it was run: as §1
# ELK3 = target: T6, ELK3 (Homo sapiens, UniProt P41970 1-407); settings: protein: recombinant; tags: N-terminal GST; dsDNA, one strand shown
# T6 sequence: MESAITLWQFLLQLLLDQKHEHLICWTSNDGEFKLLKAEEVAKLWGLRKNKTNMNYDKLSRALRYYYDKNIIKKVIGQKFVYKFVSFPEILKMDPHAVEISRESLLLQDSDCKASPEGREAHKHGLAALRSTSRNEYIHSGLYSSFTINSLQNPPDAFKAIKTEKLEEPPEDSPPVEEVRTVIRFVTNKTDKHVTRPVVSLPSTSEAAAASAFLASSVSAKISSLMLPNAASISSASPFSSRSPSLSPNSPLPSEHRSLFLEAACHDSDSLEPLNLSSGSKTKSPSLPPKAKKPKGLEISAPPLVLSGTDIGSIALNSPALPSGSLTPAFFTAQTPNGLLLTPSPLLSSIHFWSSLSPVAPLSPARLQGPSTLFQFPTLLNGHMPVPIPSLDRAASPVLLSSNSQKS
# How it was run: as §1
# FEV = target: T7, FEV (Homo sapiens, UniProt Q99581 1-238); settings: protein: recombinant; tags: N-terminal GST; dsDNA, one strand shown
# T7 sequence: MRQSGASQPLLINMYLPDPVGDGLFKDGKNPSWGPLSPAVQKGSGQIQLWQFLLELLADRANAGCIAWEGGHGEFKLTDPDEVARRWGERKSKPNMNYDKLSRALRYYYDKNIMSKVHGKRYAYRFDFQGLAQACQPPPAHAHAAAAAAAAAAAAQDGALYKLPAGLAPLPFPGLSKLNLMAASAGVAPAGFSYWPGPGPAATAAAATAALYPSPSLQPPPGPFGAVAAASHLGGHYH
# How it was run: as §1
# ETV5 = ETV5 (Homo sapiens, UniProt P41161 1-510); settings: protein: recombinant; tags: N-terminal GST; dsDNA, one strand shown
# Sequence of ETV5 (P41161 whole entry): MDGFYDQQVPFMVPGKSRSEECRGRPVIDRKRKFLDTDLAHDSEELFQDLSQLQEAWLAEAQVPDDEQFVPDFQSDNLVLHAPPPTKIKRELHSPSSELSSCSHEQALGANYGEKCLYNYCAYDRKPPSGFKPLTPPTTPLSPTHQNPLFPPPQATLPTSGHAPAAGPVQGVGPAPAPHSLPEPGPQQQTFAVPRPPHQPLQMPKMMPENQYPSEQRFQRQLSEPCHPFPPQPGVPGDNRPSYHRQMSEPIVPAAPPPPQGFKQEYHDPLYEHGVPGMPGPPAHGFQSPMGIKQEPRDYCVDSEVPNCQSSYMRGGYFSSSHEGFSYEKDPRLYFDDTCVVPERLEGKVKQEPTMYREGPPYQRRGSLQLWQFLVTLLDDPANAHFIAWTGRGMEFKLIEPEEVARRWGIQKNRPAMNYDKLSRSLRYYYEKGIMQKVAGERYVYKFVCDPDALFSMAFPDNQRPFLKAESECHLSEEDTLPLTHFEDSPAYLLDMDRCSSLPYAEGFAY
# How it was run: as §1
# HSF1 = HSF1 (Homo sapiens, UniProt Q00613 1-529); settings: protein: recombinant; tags: N-terminal GST; chain copies: 3; dsDNA, one strand shown
# Sequence of HSF1 (Q00613 whole entry): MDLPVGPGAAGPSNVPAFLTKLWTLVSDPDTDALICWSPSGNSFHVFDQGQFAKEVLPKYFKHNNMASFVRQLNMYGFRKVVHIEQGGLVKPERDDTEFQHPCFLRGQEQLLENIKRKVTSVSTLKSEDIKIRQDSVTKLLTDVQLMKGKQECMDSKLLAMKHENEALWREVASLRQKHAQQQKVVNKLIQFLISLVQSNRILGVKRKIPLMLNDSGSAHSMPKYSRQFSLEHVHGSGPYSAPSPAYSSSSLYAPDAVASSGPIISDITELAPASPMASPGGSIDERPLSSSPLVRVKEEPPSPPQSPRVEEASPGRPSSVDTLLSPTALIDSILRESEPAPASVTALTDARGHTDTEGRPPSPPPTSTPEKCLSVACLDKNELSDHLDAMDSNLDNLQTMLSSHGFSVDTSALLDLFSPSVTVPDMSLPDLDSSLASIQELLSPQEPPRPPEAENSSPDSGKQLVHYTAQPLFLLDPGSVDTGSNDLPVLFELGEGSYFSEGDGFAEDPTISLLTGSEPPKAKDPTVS
# How it was run: as §1
# SPIC = target: T8, SPIC (Homo sapiens, UniProt Q8N5J4 1-248); settings: protein: recombinant; tags: N-terminal GST; dsDNA, one strand shown
# T8 sequence: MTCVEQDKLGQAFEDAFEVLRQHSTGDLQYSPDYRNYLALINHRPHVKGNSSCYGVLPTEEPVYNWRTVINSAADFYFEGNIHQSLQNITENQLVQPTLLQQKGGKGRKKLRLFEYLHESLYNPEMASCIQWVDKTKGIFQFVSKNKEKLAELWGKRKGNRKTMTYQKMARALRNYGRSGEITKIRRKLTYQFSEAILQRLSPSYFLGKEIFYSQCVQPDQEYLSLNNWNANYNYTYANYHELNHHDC
# How it was run: as §1
# ELF4 = ELF4 (Homo sapiens, UniProt Q99607 1-663); settings: protein: recombinant; tags: N-terminal GST; dsDNA, one strand shown
# Sequence of ELF4 (Q99607 whole entry): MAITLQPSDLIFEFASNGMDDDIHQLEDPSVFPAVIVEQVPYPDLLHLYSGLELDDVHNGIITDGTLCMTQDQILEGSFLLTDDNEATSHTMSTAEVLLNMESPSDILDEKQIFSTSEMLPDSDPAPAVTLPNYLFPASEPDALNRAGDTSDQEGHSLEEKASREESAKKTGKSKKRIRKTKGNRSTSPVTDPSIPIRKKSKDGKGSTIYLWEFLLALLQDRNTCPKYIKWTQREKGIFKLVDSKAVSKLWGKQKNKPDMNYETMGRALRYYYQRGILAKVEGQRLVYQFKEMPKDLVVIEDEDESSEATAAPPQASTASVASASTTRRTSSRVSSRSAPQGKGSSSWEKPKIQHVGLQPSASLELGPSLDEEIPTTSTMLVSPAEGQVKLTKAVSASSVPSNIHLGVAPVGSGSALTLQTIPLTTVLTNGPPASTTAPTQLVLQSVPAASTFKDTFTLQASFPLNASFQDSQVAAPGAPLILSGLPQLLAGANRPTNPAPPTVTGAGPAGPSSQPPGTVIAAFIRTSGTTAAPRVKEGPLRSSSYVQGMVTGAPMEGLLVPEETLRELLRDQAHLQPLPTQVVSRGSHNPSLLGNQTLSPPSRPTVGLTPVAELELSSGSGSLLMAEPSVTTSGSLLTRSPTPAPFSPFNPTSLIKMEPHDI
# How it was run: as §1
# ELK4 = target: T9, ELK4 (Homo sapiens, UniProt P28324-2 1-405); settings: protein: recombinant; tags: N-terminal GST; dsDNA, one strand shown
# T9 sequence: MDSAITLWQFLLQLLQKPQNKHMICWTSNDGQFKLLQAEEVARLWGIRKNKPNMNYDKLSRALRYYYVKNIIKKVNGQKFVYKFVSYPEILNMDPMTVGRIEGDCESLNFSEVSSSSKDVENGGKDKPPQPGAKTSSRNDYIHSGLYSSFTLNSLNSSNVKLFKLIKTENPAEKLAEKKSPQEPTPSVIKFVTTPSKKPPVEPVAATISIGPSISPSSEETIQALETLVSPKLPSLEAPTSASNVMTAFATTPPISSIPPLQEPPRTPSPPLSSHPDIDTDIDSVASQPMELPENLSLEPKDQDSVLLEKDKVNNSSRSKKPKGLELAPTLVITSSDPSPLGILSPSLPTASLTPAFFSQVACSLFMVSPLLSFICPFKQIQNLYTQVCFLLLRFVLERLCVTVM
# How it was run: as §1
# ETV2 = target: T10, ETV2 (Homo sapiens, UniProt O00321 1-342); settings: protein: recombinant; tags: N-terminal GST; dsDNA, one strand shown
# T10 sequence: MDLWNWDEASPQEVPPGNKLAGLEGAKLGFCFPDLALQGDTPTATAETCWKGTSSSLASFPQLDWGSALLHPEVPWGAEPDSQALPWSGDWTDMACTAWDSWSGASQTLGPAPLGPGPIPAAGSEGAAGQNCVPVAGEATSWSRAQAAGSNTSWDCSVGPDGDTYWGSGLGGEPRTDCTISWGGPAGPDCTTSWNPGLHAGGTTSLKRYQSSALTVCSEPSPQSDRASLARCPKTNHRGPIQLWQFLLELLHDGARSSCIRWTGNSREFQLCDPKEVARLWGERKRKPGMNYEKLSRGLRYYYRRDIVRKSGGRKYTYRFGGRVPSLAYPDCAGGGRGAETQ
# How it was run: as §1
# ELF3 = target: T11, ELF3 (Homo sapiens, UniProt P78545 1-371); settings: protein: recombinant; tags: N-terminal GST; dsDNA, one strand shown
# T11 sequence: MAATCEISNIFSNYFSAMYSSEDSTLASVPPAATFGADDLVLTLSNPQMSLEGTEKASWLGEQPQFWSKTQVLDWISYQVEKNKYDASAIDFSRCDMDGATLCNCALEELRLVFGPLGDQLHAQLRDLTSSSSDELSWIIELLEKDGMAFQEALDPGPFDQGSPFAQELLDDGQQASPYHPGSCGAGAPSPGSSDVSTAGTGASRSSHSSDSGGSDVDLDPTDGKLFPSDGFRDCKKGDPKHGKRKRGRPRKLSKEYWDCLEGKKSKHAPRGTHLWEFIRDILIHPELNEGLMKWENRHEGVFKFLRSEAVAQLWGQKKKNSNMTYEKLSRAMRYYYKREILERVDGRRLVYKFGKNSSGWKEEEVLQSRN
# How it was run: as §1
# CRX = CRX (Homo sapiens, UniProt O43186 1-299); settings: protein: recombinant; tags: N-terminal GST; dsDNA, one strand shown
# Sequence of CRX (O43186 whole entry): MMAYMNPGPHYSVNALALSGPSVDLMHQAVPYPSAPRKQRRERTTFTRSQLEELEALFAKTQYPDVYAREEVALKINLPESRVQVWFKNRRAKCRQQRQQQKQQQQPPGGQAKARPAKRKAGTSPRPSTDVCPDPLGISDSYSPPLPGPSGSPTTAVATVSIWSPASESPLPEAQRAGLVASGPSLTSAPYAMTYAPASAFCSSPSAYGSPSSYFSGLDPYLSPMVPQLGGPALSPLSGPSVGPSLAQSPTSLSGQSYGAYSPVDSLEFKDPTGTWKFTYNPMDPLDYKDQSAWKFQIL
# How it was run: as §1
# ETV1 = ETV1 (Homo sapiens, UniProt P50549 1-477); settings: protein: recombinant; tags: N-terminal GST; dsDNA, one strand shown
# Sequence of ETV1 (P50549 whole entry): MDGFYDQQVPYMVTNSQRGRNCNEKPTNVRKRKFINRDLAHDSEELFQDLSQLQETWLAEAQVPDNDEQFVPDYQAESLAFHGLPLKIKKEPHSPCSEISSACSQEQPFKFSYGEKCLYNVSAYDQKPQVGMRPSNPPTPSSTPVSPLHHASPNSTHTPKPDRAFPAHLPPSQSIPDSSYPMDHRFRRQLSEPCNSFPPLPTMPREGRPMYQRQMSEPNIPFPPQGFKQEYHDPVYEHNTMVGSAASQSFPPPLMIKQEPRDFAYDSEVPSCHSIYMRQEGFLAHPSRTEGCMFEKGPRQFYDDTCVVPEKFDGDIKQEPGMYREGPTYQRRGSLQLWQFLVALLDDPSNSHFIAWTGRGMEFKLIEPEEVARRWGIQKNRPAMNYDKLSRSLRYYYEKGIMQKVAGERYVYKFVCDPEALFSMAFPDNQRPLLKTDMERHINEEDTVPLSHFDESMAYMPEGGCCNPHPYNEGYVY
# How it was run: as §1
sequence,measurement,setting,value
TTGCAC,binding signal,FLI1,"1.3 fold enrichment (6-mer frequency, TF over GST control)"
same,binding signal,ELK1,"1.32 fold enrichment (6-mer frequency, TF over GST control)"
same,binding signal,GABPA,"1.27 fold enrichment (6-mer frequency, TF over GST control)"
same,binding signal,ERG,"1.27 fold enrichment (6-mer frequency, TF over GST control)"
same,binding signal,ELF1,"1.28 fold enrichment (6-mer frequency, TF over GST control)"
same,binding signal,EHF,"1.21 fold enrichment (6-mer frequency, TF over GST control)"
same,binding signal,SPI1,"1.26 fold enrichment (6-mer frequency, TF over GST control)"
same,binding signal,SPIB,"1.16 fold enrichment (6-mer frequency, TF over GST control)"
same,binding signal,ELK3,"1.34 fold enrichment (6-mer frequency, TF over GST control)"
same,binding signal,FEV,"1.24 fold enrichment (6-mer frequency, TF over GST control)"
same,binding signal,ETV5,"1.24 fold enrichment (6-mer frequency, TF over GST control)"
same,binding signal,HSF1,"1.1 fold enrichment (6-mer frequency, TF over GST control)"
same,binding signal,SPIC,"1.07 fold enrichment (6-mer frequency, TF over GST control)"
same,binding signal,ELF4,"1.31 fold enrichment (6-mer frequency, TF over GST control)"
same,binding signal,ELK4,"1.31 fold enrichment (6-mer frequency, TF over GST control)"
same,binding signal,ETV2,"1.22 fold enrichment (6-mer frequency, TF over GST control)"
same,binding signal,ELF3,"1.23 fold enrichment (6-mer frequency, TF over GST control)"
same,binding signal,CRX,"1.11 fold enrichment (6-mer frequency, TF over GST control)"
same,binding signal,ETV1,"1.22 fold enrichment (6-mer frequency, TF over GST control)"
